Assay [1] in a line: Primary qHTS for inhibitors of nuclear receptor binding SET domain protein 2 (NSD2) in an RCH-ACV wild type WT cells (2C) (AID 1645877). For activity change, negative = cell killing: % is set by controls: 0 for no effect and ±100 for the full control effect. Note: nearly all actives have a fitted effect of over 70% in size. Note: potency is the fitted concentration of half-maximal effect. For orientation: In qHTS, concentration-response curves come from the screen itself.
The target of assay [2] is Glutathione peroxidase 1 (Homo sapiens) (UniProt P07203). Nature of the assay: Primary qHTS Assay for Inhibitors of Recombinant Selenoprotein Glutathione Peroxidase 1 (GPX1) (AID 1845191). For activity, negative = inhibition: % is set by controls: 0 for no effect and ±100 for the full control effect. Note: nearly all actives have a fitted effect of over 65% in size. The method in brief:
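GR-coupled readout: NADPH consumption tracked by fluorescence, ex 340/em 450 nm, at t=0 and after 15 min at RT. Final mix 10 nM GPX1, 1 mM GSH, 0.5 mM CHP, 0.5 mM NADPH, 100 nM GR, 0.01% BSA, following 30 min enzyme–compound preincubation.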

The target of assay [3] is Phospholipid hydroperoxide glutathione peroxidase GPX4 (Homo sapiens) (UniProt P36969). Nature of the assay: Primary qHTS Assay for Inhibitors of Recombinant Selenoprotein Glutathione Peroxidase 4 (GPX4) (AID 1845192). For activity change, negative = inhibition: series mostly up to about 50 µM; % is set by controls: 0 for no effect and ±100 for the full control effect. Note: nearly all actives have a fitted effect of over 65% in size. The method in brief:
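Steps: GPX4 plus compound, 30 min RT; add GR/GSH/NADPH master mix; start with cumene hydroperoxide; read 340/450 nm fluorescence at 0 and 15 min. Finals were 200 nM GPX4, 1 mM GSH, 0.5 mM CHP, 0.5 mM NADPH, 100 nM GR.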

Assay [4] concerns the target Luciferin 4-monooxygenase (Photinus pyralis) (UniProt P08659). Nature of the assay: Primary firefly luciferase (FLuc) qHTS assay for identification of artifact compounds. (AID 1845220).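 For activity change, negative = inhibition: series mostly up to about 54 µM; plate controls were DMSO vehicle for no effect and no enzyme for full effect.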 Note: nearly all actives have a fitted effect of over 60% in size. An outline of the steps:
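Enzymatic FLuc inhibition assay: compounds pre-exposed to luciferin/ATP (10 uM each) for 15 min, then purified P. pyralis enzyme at 10 nM added. Read-out: luminescence at 5 min.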

A short description of assay [5]: Primary fluorescence-based thiol-reactive (MSTI) qHTS assay for identification of artifact compounds. (AID 1845221).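 For activity change, negative = thiol reactive: series mostly up to about 54 µM; thiol-reactive compounds lower the probe fluorescence signal.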 Note: nearly all actives have a fitted effect of over 65% in size. Note: potency is the fitted concentration of half-maximal effect. An outline of the steps: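 Curve-fitted percent inhibition (4-parameter Hill) derived from fluorescence, Ex 525/Em 598 nm, scaled with Acetyl-MSTI and MSTI; 1 h incubation at room temperature.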
Assay [6] deals with Nanoluciferase (engineered Oplophorus gracilirostris luciferase). Nature of the assay: Primary Nanoluciferase (NLuc) qHTS assay for identification of artifact compounds. (AID 1845222).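 Note: NLuc secreted into diluted conditioned medium of S16 cells; series mostly up to about 54 µM; 0% = DMSO and -100% = no enzyme.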 The method in brief: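 S16 cell supernatant NLuc, 1:55; cpds qHTS; 15 min RT dark; Nano-Glo substrate 1:100, 5 min; luminescence; Hill fit of % inhibition.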
Assay [7] in a line: Primary redox qHTS assay for identification of artifact compounds. (AID 1845223).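 Note: 0% = DMSO and 100% = reference compound.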 An outline of the steps:
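Redox-cycling detection via DTT (250 uM final) oxidation coupled to Amplex Red (25 uM)/HRP (250 mU/mL) in HBSS. 15 min preincubation plus 30 min after DTT, room temperature. Ex/Em 525/598 nm; 4-parameter Hill fit against DMSO and 10 uM DA3003.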

Values without a mark were called inactive. Results filed as inconclusive are left out. The source made the active and inactive calls. Calls come from the whole dose curve; as a rule, active = well fitted curve in the direction sought with a large enough effect; inconclusive = small, poorly fitted or top-dose-only effect, or another doubt; inactive = no such curve, though single readings can be large; an effect the other way counts as inactive or inconclusive.

Phospholipid hydroperoxide glutathione peroxidase GPX4 (Homo sapiens), sequence (P36969 whole entry, looked up): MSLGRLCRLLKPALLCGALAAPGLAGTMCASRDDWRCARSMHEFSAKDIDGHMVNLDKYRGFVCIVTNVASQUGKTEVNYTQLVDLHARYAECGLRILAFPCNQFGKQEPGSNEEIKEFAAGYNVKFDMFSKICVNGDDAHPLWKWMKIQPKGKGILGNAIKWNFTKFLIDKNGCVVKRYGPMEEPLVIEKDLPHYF
Glutathione peroxidase 1 (Homo sapiens), sequence (P07203 whole entry, looked up): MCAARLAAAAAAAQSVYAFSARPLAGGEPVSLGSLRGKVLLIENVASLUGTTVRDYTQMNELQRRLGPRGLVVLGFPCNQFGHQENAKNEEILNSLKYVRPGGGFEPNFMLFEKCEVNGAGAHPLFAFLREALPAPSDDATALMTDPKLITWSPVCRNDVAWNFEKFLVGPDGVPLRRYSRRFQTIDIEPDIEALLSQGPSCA

For the compound `OC[C@H]1O[C@@H](Oc2ccccc2)[C@H](O)[C@@H](O)[C@@H]1O`, the Potency result in assay [1], in assay [2], in assay [3], in assay [4], in assay [6] and in assay [7] was “inactive” in each case. The Potency in assay [5] was 21.2 µM (active).

Turning to `C/C(=C\CCC(C)CCO)C(=O)O[C@@H]1[C@@H](O)[C@H](OC2OC=C(C(=O)O)C3CCC(C)(O)C23)O[C@H](CO)[C@H]1O` (stereo partly specified), the Potency entry in assay [1], in assay [2], in assay [3], in assay [4], in assay [6] and in assay [7] was “inactive” each time. The Potency in assay [5] was 8.22 µM (active).

Regarding `C[C@@H]1C[C@@H](O)[C@@]23CO[C@@H](O)[C@@H]2CCC[C@@H]3[C@@]12C[C@@H](c1ccoc1)OC2=O`, the Potency entry in assay [1], in assay [2], in assay [3], in assay [4], in assay [5] and in assay [6] was “inactive” in each case. Moreover, the Potency entry in assay [7] is “inactive”.

Take `C[C@@H]1O[C@@H](O[C@H]2[C@H](OC(=O)[C@]34CCC(C)(C)C[C@H]3C3=CCC5[C@@]6(C)C[C@H](O)[C@H](O[C@@H]7O[C@H](CO)[C@@H](O)[C@H](O)[C@H]7O)[C@@](C)(CO)C6[C@H](O)C[C@@]5(C)[C@]3(C)CC4)OC[C@H](O)[C@@H]2O)[C@H](O)[C@H](O)[C@H]1O[C@@H]1OC[C@@H](O)[C@H](O[C@@H]2OC[C@](O)(CO)[C@H]2O)[C@H]1O` (stereo partly specified): the activity change, negative = cell killing in assay [1] is -13.7% [at 9.23 µM]. For the same compound, the outcome is “inactive [at 9.52 µM]” in assay [2] and “inactive [at 9.73 µM]” in assay [3]. The activity change, negative = inhibition in assay [4] is 1.22% [at 11.6 µM]. For the same compound, the activity change, negative = thiol reactive in assay [5] is 350% [at 11.5 µM]. In addition, in assay [6], the activity, negative = inhibition was 0% [at 11.6 µM]. For the same compound, in assay [7], the redox activity (% of DA3003) was 8.55% [at 11.5 µM].

With `COc1ccc2[nH]c3c(-c4cccc5ccccc45)nccc3c2c1`, the Potency in assay [1] was 0.578 µM (active). Moreover, the Potency entry in assay [2], in assay [3], in assay [4], in assay [5], in assay [6] and in assay [7] was “inactive” throughout.

Consider `CC1(C)CC[C@]2(C(=O)O[C@@H]3O[C@H](CO)[C@@H](O)[C@H](O)[C@H]3O)CC[C@]3(C)C(=CCC4[C@@]5(C)C[C@@H](O)[C@H](O)[C@](C)(C=O)C5CC[C@]43C)[C@@H]2[C@@H]1O` (stereo partly specified), for which the Potency result in assay [1], in assay [2], in assay [3], in assay [4], in assay [6] and in assay [7] was “inactive” each time. The Potency in assay [5] is 3.98 µM (active).

For the compound `O=C(Cc1ccc(-c2ccccc2)cc1)NC1CCC1`, the Potency result in assay [1], in assay [2], in assay [3], in assay [4], in assay [5] and in assay [6] was “inactive” throughout. The Potency result in assay [7] is “inactive”.

Regarding `CCOCc1cc(OC)c(-c2ccc(C[C@H](NC(=O)c3c(F)cccc3F)C(=O)O)cc2)c(OC)c1`, the Potency result in assay [1], in assay [2], in assay [3], in assay [4], in assay [5] and in assay [6] was “inactive” throughout. Also, the Potency result in assay [7] is “inactive”.

For `CC/C=C\C/C=C\C/C=C\CCCCCCCC(=O)OCC(O)COC1OC(CO)C(O)C(O)C1O` (stereo unspecified), the Potency entry in assay [1], in assay [2], in assay [3], in assay [4], in assay [5] and in assay [6] was “inactive” throughout. Also, the Potency result in assay [7] is “inactive”.

For `CC1(C)C[C@H](O)C[C@@]2(C)OC(=O)C=C12`, the Potency result in assay [1], in assay [2], in assay [3], in assay [4], in assay [6] and in assay [7] was “inactive” in each case. Moreover, the Potency in assay [5] was 39.8 µM (active).

Regarding `CC(=O)O[C@@H]1[C@@H](OC(=O)/C=C/c2ccccc2)[C@@H](OC(C)=O)[C@H](O[C@H]2[C@@H]3C=CO[C@@H](O[C@@H]4O[C@H](CO)[C@@H](O)[C@H](O)[C@H]4O)[C@@H]3[C@@]3(CO)O[C@@H]23)O[C@H]1C`, the Potency entry in assay [1], in assay [2], in assay [3], in assay [4], in assay [5] and in assay [6] was “inactive” throughout. In addition, in assay [7], the Potency entry is “inactive”.

`CCOc1ccc2nc(SCCN3CCOCC3)[nH]c2c1`: the Potency result in assay [1], in assay [2], in assay [3], in assay [4], in assay [5] and in assay [6] was “inactive” in each case. For the same compound, the Potency entry in assay [7] is “inactive”.

Take `CC1(C)CC[C@]2(C(=O)O[C@@H]3O[C@H](CO)[C@@H](O)[C@H](O)[C@H]3O)CC[C@]3(C)C(=CCC4[C@@]5(C)CC[C@H](O[C@@H]6O[C@H](C(=O)O)[C@@H](O)[C@H](O)[C@H]6O)C(C)(C)C5CC[C@]43C)C2C1` (stereo partly specified): in assay [1], the activity change, negative = cell killing was 4.17% [at 9.23 µM]. Also, the Potency result in assay [2] and in assay [3] was “inactive” throughout. Moreover, in assay [4], the activity change, negative = inhibition was 0.101% [at 11.6 µM]. In assay [5], the activity change, negative = thiol reactive was 258% [at 11.5 µM]. The activity, negative = inhibition in assay [6] is 3.65% [at 11.6 µM]. For the same compound, the redox activity (% of DA3003) in assay [7] is 15.1% [at 11.5 µM].

With `CCN(Cc1cccnc1)C(=O)CN(c1ccc(OC)nc1)S(=O)(=O)c1ccccc1C`, the Potency entry in assay [1], in assay [2], in assay [3], in assay [4], in assay [5] and in assay [6] was “inactive” throughout. Also, the Potency entry in assay [7] is “inactive”.

In the case of `C/C=C(/COC(=O)/C(C)=C/C)C(=O)OC(CC)c1ccc(OC)c(OC)c1` (stereo unspecified), the Potency entry in assay [1], in assay [2], in assay [3], in assay [4], in assay [5] and in assay [6] was “inactive” each time. The Potency result in assay [7] is “inactive”.

Consider `CC(O)c1cc(C(=O)N[C@@H](C)Cn2ccc(-c3ccc(C#N)c(Cl)c3)n2)n[nH]1` (stereo partly specified), for which, in assay [1], the Potency was 20.9 µM (active). Also, the Potency entry in assay [2], in assay [3], in assay [4], in assay [5], in assay [6] and in assay [7] was “inactive” in each case.

Consider `NCc1ccc(Nc2ncc(F)c(Nc3ccccc3)n2)cc1`, for which, in assay [1], the Potency was 4.09 µM (active). Also, the Potency entry in assay [2], in assay [3], in assay [4], in assay [5], in assay [6] and in assay [7] was “inactive” in each case.

Take `C[C@@H]1O[C@@H](O[C@@H]2[C@@H](O)[C@H](O[C@H]3[C@H](O[C@H]4CC[C@@]5(C)C(CC[C@]6(C)C5CC=C5[C@@H]7CC(C)(C)CC[C@]7(C(=O)O[C@@H]7O[C@H](CO)[C@@H](O)[C@H](O)[C@H]7O[C@@H]7O[C@@H](C)[C@H](O[C@@H]8O[C@@H](C)[C@H](O)[C@@H](O)[C@H]8O)[C@@H](O)[C@H]7O)CC[C@]56C)[C@@]4(C)CO)O[C@H](C(=O)O)[C@@H](O)[C@@H]3O)O[C@H](CO)[C@H]2O)[C@H](O)[C@H](O)[C@H]1O` (stereo partly specified): the activity change, negative = cell killing in assay [1] is -3.64% [at 9.23 µM]. Besides, the activity, negative = inhibition is -4.58% [at 9.52 µM] in assay [2] and 0% [at 11.6 µM] in assay [6]. Moreover, the activity change, negative = inhibition in assay [3] is 1.11% [at 9.73 µM]; in assay [4], -1.57% [at 11.6 µM]. In assay [5], the activity change, negative = thiol reactive was 155% [at 11.5 µM]. Besides, the redox activity (% of DA3003) in assay [7] was 1.07% [at 11.5 µM].
